Shown are actives, neighbours in structure and some others; about 21% of the full set was active somewhere.
Pf growth 96h: P. falciparum growth inhibition at 96 hour, primary screen for plastid delayed-death inhibitors. P. falciparum luciferase reporter growth, 96 h. Potency, µM (doses to about 28.7 µM), for the others: at the top dose activity change, negative = inhibition, hits mostly inhibitors. 320,000 tested, 6.9% active; further: potency means the concentration at half of the fitted maximal effect; on the % scale 0 is the no-effect control and ±100 the full control effect
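Cell-based qHTS: luciferase-tagged P. falciparum in erythrocytes (2% hematocrit, 0.05% parasitemia final) incubated with compounds for 96 hours, 37 C, 5% CO2; luciferase detection reagent then added and luminescence measured.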
HCV inh: HCV inhibition; Huh7.5.1 HCVcc-Cre infection, luciferase reporter, 44 h; Potency, µM (titrated, usually from 41.8 µM), for the others: at the highest dose activity change, negative = inhibition, usual class: inhibitors; 340,000 tested, 3.4% active; further: potency means the concentration at half of the fitted maximal effect; on the % scale 0 is the no-effect control and ±100 the full control effect
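Infectious HCV cell culture screen: compound-treated cells (1,000/well, pre-plated 4 h) are infected with HCVcc-Cre at roughly 0.5 moi and grown 44 h. Infection is quantified by luciferase signal after 15 min substrate incubation at room temperature.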
Pf growth 48h: inhibits P. falciparum growth in the first generation, 48 h | P. falciparum luciferase growth in erythrocytes, 48 h | AID 504832 | Potency, µM (series often up to 28.7 µM), inactives show at the highest dose activity change, negative = inhibition, usual class: inhibitors | 310,000 tested, 5.9% active; further: potency means the concentration at half of the fitted maximal effect; on the % scale 0 is the no-effect control and ±100 the full control effect
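Compounds are pin-transferred into medium, infected erythrocytes (2% hematocrit, 0.1% parasitemia final) are added, and plates sit one parasite generation at 37 C in 5% CO2. Detection reagent is then added and luminescence measured.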
Shiga inhibitor: inhibitors of Shiga toxin in Vero cells; Vero cells, Shiga toxin protein synthesis inhibition reporter; inhibition, % at 38.7 µM; 290,000 tested, 9.2% active; AID 2315; in the data active means inhibition mostly above about 28%, no sharp cut-off; inactive means mostly below about 43%; further: 0% is about no effect
AMA1-RON2 inh: AMA1-RON2 (P. falciparum) interaction inhibition; Potency, µM (titrated, usually from 58.2 µM), inactives show top-dose activity change, negative = inhibition, hits mostly inhibitors; 360,000 tested, 0.2% active; AID 720542; AlphaScreen AMA1-biotinylated RON2 peptide binding;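 further: potency means the concentration at half of the fitted maximal effect; 0% = vehicle wells and -100% = peptide control; nearly all actives have a fitted effect of over 45% in size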
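AMA1 (3D7) with his tag at 25 nM final met compounds first, then biotinylated RON2 peptide at 25 nM; detection used donor plus acceptor beads, 10 µg/mL apiece, read by AlphaScreen after 30 min at room temperature.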
CHX counter: counter-screen for Shiga toxin inhibitors: cycloheximide protein synthesis inhibition | max response, % | cell reporter, cycloheximide protein synthesis inhibition counterscreen | 300,000 tested, 12% active | AID 2314; in the data active means max response mostly above about 13%, no sharp cut-off; inactive means mostly below about 14%; further: read at 38.3 µM for the half of the compounds with a filed dose; 0% is about no effect
An asterisk follows results filed as active; i = inactive; ? = inconclusive; · = not tested or not shown; ! = a repeat was not active; [ ] = another dose, or the depositor's remark. Unless noted, the call rests on the fitted dose curve; in most records, active means well fitted curve in the direction sought with a large enough effect; inconclusive means small, poorly fitted or top-dose-only effect, or another doubt; inactive means no such curve, though single readings can be large; an effect the other way counts as inactive or inconclusive.

SMILES | Pf growth 96h | HCV inh | Pf growth 48h | Shiga inhibitor | AMA1-RON2 inh | CHX counter
Cc1ccnc(NC(=O)c2cccc([N+](=O)[O-])c2C)c1 | 121% | -12% | 121% | 51 | -14% | 16
Cc1ccc(CSc2nnc(SCC(=O)N/N=C/c3ccc(C(=O)O)cc3)s2)cc1 | 142% | 11% | 155% | 37 | -8% | 13*
CC[N+](C)(CC)CCOC(=O)C1c2ccccc2Oc2ccccc21 | 10µM*! | 7% | 10µM*! | · | -18% | ·
O=C(N/N=C/C1CCCCC1)c1cc(Cl)ccc1O | 112% | 24% | 51% | 45* | -9% | 13
CCOc1cccc(OCCCOc2ccccc2)c1 | -3% | 4% | · | 13 | 91% | 15*
COc1ccc(C(=O)N2CCC(CCC(=O)Nc3cccc(C)c3)CC2)cc1 | -2% | -15% | -14% | 11 | -2% | 13
Cc1cccc(OCCn2c(=S)[nH]c3ccccc32)c1 | 13µM* | -17% | ? | 19 | 5% | 13*
Cc1ccc(N=C(N)N=C(N)N)c(C)c1 | ? | 8% | ? | 1 | 37% | -2
CCCCC1(c2ccc(F)cc2)NC(=O)N(CC(=O)N2CCN(C(=O)c3ccco3)CC2)C1=O (stereo unspecified) | 6.6µM* | 19% | -14% | -12 | -2% | 4
COc1ccc(-c2cc(-c3nnc(-c4ccncc4)o3)c3ccccc3n2)cc1 | 9.3µM* | 0% | ? | -8 | -1% | -2
Cc1cccc2nc(-c3cccc(NC(=O)Cc4ccccc4)c3)cn12 | -25% | ? | -20% | 37 | 1% | 17
O=C(CI)Nc1cccc2cccnc12 | · | · | · | -13 | · | -5
C/C(=N/NS(=O)(=O)c1ccc(Cl)cc1)c1cccc(NC(=O)c2ccc(Cl)cc2Cl)c1 | -3% | 11% | ? | 84* | -3% | 33*
C=CCC[C@@H](Cc1ccc(F)cc1)C(=O)OC[C@@H](Cc1ccccc1)NC(=O)[C@@H](CC=C)CC(=O)N[C@@H](CO)Cc1ccccc1 | · | 11% | · | · | 9% | ·
O=S(=O)(Nc1ccon1)c1ccc(F)c(F)c1 | ? | 10% | -6% | 4 | 8% | -2
O=C(CN1CCCCC1)N/N=C/c1cc2ccccc2nc1Cl | -20% | -4% | -10% | 29 | 13% | 14
O=C(NN1C(=O)NC2(CCCCC2)C1=O)c1ccc(-c2ccc(Cl)cc2)o1 | -5% | 11µM* | -19% | · | -5%[11.6 µM] | ·
Cc1ccc(NC(=O)C2Cc3ccccc3O/C2=N\O)cc1C (stereo unspecified) | 84% | ? | 55% | 74* | 10% | 49*
CCN(CC)c1ccc(S(=O)(=O)N2CCOCC2)cc1NC(=O)CNCc1cccc(Cl)c1 | · | ? | · | · | -2% | ·
C[C@@]12C(=O)Nc3ccc(Br)cc3C(=O)N1[C@H]1c3cc(Cl)ccc3OC[C@@H]1[C@@H]2c1ccccc1 | 3.3µM* | ? | 3.7µM* | · | -10% | ·
Cn1c(-c2cccc([N+](=O)[O-])c2)cnc1NCc1cccc(F)c1 | 4.7µM* | 0% | 45% | -2 | ? | -4
CCOC(=O)c1c(C)nc(C)c2c(=O)oc3ccccc3c12 | 0% | -11% | 68% | 93* | 5% | 33*
C#CCN(C)CC/C=C1\c2ccccc2CSc2ccccc21 | ? | ? | 13µM* | 13 | ? | 1
Cc1ccc(C(=O)NCCc2cc3ccc(C)c(C)c3[nH]c2=O)cc1[N+](=O)[O-] | ? | 3% | -21% | -7 | -11% | -2
O=C(Nc1ccc(Cl)cc1)c1csc(Cc2ccccc2)n1 | 57% | -8% | 77% | 75* | -1% | 37*
SMILES | Pf growth 96h | HCV inh | Pf growth 48h | Shiga inhibitor | AMA1-RON2 inh | CHX counter
CC(C)CCc1noc(CN2CCC(CCN3CCCC3=O)CC2)n1 | 13µM* | ? | 18% | 30 | -9% | 15
CC(C)CC1NC(=O)N(CC(=O)Nc2ccc(-c3ccccc3)cc2)C1=O (stereo unspecified) | -1% | ? | -5% | · | 15% | ·
O=C(c1ccco1)N1CCN(C(c2ccccn2)c2nnnn2C2CCCC2)CC1 (stereo unspecified) | 57% | 9% | 97% | 86* | 3% | 37*
COc1ccsc1C(=O)NCCN1CCOCC1 | 96% | 13% | 22% | -6 | -2% | -4
COc1ccc(N(C(=O)c2snc(C(N)=O)c2N)C(C(=O)NCc2ccccc2)c2ccc(F)cc2)c(OC)c1 (stereo unspecified) | 25% | ? | 10µM* | -5 | -15% | -1
Cc1ccc(C(=O)/C=C/C(=O)c2ccc(C)cc2)cc1 | -3% | 0% | i | 41 | -15% | 16
CCOc1ccc2nc(SCC)[nH]c2c1 | 63% | -5% | 75% | 125* | -20% | 54*
CCC(=O)N1CCCC(C)(C(=O)NS(=O)(=O)c2cccs2)C1 (stereo unspecified) | · | · | · | · | 2% | ·
O=C(CSc1nc2ccccc2n1CC(=O)N1CCCC1)Nc1nccs1 | 2.6µM* | -8% | -2% | 17 | -4% | -2
O=S(=O)(c1ccc2ccccc2c1)N1CCN(C(=S)Nc2ccc(F)cc2)CC1 | ? | ? | ? | -4 | 8% | 2
CC(OC(=O)CN1C(=O)c2ccccc2C1=O)C(=O)NC1CCCC1 (stereo unspecified) | 19% | 14% | 28% | -5 | 3% | -2
CC1(C2CC(C(F)(F)F)n3nc(C(=O)O)cc3N2)CC1 (stereo unspecified) | 15% | 10% | 9% | -3 | 3% | -3
Cc1ccc(OCCN2C(=O)c3ccccc3C2=O)c([N+](=O)[O-])c1 | 34% | -6% | 9% | 106* | -16% | 64*
CCOCCCNC(=S)Nc1ccc2nc(N3CCOCC3)cc(C)c2c1 | 15µM* | -17% | -25% | -2 | 2% | -3
CCOC(=O)CN(C)C(=O)C1CC(CO[Si](C)(C)C(C)(C)C)=CN1C(=O)OC(C)(C)C (stereo unspecified) | · | · | · | 4 | · | 7
CCOC(=O)C1(C)CCCN(C(=O)c2cccnc2)C1 (stereo unspecified) | · | · | · | · | 12% | ·
O=C(Cn1ccc2ccccc2c1=O)NCC(=O)N1CCN(c2ccccc2F)CC1 | 16% | -7% | 17% | -5 | -3% | -1
CCC(=O)Nc1cc(NC(=O)CSc2ncc(-c3ccc(F)cc3)n2Cc2ccco2)ccc1C | 22% | ? | 34% | 76* | 2% | 27*
O=C(N/N=C/c1ccc([N+](=O)[O-])o1)c1ccc(NS(=O)(=O)c2cccs2)cc1 | 0.93µM* | 10% | 3.7µM* | -9 | -17% | -1
O=C(NC1CCCCC1)C(c1ccccc1)N(C(=O)c1csnn1)C1CC1 (stereo unspecified) | ? | 14% | 4% | -9 | -2% | -5
Cc1occc1C(=O)Nc1ccc2c(c1)OCCO2 | -26% | 15% | 146% | 100* | -9% | 107*
CCn1c(=O)c(C(=O)CN2CCCc3ccccc32)c(N)n(Cc2ccccc2)c1=O | 12µM* | ? | 9.3µM* | 28 | 7% | 5

Source: PubChem BioAssay
